# Test results as given in the supplement of paper PMC10981050.
# “And” between values parts separate entries of the source, which are not always exact repeats. Equal values may be shown once. Where a name gives a salt, the structure may show the parent alone.
# Assays:
# Experiment in all cases: cell viability relative to vehicle control; higher = less cytotoxic
# Settings in all cases: 10 µM
# K562 = tested on: K562
# Outline: (§1)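 Four leukaemia lines, as CRISPR-edited mutant clones and isogenic wild-type clones, were tested against Selleck bioactive, kinase and epigenetic probe libraries after removal of identity-inconsistent compounds. Cells were exposed to a single 10 µM dose for 48 h, and CellTiter-Glo luminescence was then read. Viability was calculated relative to the on-plate vehicle control.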
# MARIMO = tested on: MARIMO
# Outline: as §1
# MOLM14 = tested on: MOLM14
# Outline: as §1
# OCI-AML2 = tested on: OCI-AML2
# Outline: as §1
Compound,cell viability (K562; SRSF2 genotype: SRSF2 P95H/wt),cell viability (K562; SRSF2 genotype: SRSF2 wt/wt) [%],cell viability (MARIMO; SRSF2 genotype: SRSF2 P95H/wt) [%],cell viability (MARIMO; SRSF2 genotype: SRSF2 wt/wt) [%],cell viability (MOLM14; SRSF2 genotype: SRSF2 P95H/wt) [%],cell viability (MOLM14; SRSF2 genotype: SRSF2 wt/wt) [%],cell viability (OCI-AML2; SRSF2 genotype: P95H/wt) [%],cell viability (OCI-AML2; SRSF2 genotype: wt/wt) [%]
CCOC(=O)c1ccc(N)cc1 [Benzocaine],92% and 83.9%,94.2,84,91.7,87.9,92.4,91.4,94.6
CCOC(=O)[C@H](CCc1ccccc1)N[C@H]1CCc2ccccc2N(CC(=O)O)C1=O [Benazepril hydrochloride],109% and 106%,108,101,111,95.9,98.9,93.3,102
FC(F)(F)c1ccc(/C=C/c2nc(COc3ccc(CCCCn4ccnn4)cc3)co2)cc1 [Mubritinib (TAK 165)],68.1% and 58.5%,56.7,67.2,61.8,70.1,55.5,49.2,47
COC(=O)C1=CC[C@@]23CC[C@@H]([C@@](C)(/C=C/C=C(\C)C(=O)O)OC2=O)[C@@]3(OC(C)=O)CC1 [Pseudolaric Acid B],18.7% and 39.2%,33.1,6.72,9.79,15.9,3.39,8.39,11.6
C[C@H]1Oc2cc(cnc2N)-c2c(nn(C)c2C#N)CN(C)C(=O)c2ccc(F)cc21,102% and 95.5%,99.1,91.1,91,119,106,94.9,104
COc1cc(N2CCN(C)CC2)ccc1Nc1ncc2c(n1)N(C)c1ccccc1C(=O)N2,83.4% and 82.7%,78.9,97.7,90.1,78.1,91.3,83.3,73.2
Cc1nccn1CCC(C(N)=O)(c1ccccc1)c1ccccc1 [Imidafenacin],94.5% and 91.6%,105,87.6,91.8,99.2,101,90.8,102
CCn1c(-c2nonc2N)nc2c(C#CC(C)(C)O)ncc(OC[C@H]3CCCNC3)c21,87.1% and 95.7%,79.5,73,72.3,59.2,47.1,53.9,57.1
N#Cc1c(Oc2ccc(F)c(NC(=O)Cc3cccc(C(F)(F)F)c3)c2)ccc2nc(NC(=O)C3CC3)sc12,12.9% and 18.9%,19,40.9,36.8,36.6,25.9,31.6,36.8
C=C(C)[C@@H]1CC[C@]2(C(=O)O)CC[C@]3(C)[C@H](CC[C@@H]4[C@@]5(C)CC[C@H](O)[C@@](C)(CO)[C@@H]5CC[C@]43C)[C@@H]12 [23-Hydroxybetulinic acid],93.7% and 96.8%,91.1,96.6,107,100,103,103,109
Cc1nc2cc(F)c(F)cc2n1-c1cncc(Nc2ccc(C(F)(F)F)cc2)n1,10.5% and 26.5%,28,8.44,6.32,11.7,2.75,6.57,9.7
O=c1[nH]c(=O)n(C2CCCO2)cc1F (configuration not stated),107% and 105%,103,96.4,108,99.7,104,93.9,105
CCOC(=O)c1cc2ccccc2oc1=O [Ethyl Coumarin-3-carboxylate],96.8% and 96.2%,92.9,94.3,97.2,88.7,98,95,96.8
CN1CCN(Cc2ccc(NC(=O)Cc3ccc(Oc4cc(NC(=O)C5CC5)ncn4)cc3)cc2C(F)(F)F)CC1,30.9% and 36.5%,23.8,4.48,2.16,1.39,0.45,1,5.81
CCCCNc1ncc2c(-c3ccc(CN4CCN(C)CC4)cc3)cn([C@H]3CC[C@H](O)CC3)c2n1,5.45% and 6.26%,6.13,8.07,5.67,0.26,0.23,1.56,5.54
CN(C/C=C/C#CC(C)(C)C)Cc1cccc2ccccc12 [Terbinafine hydrochloride (Lamisil)],88.5% and 88.7%,90.3,87.8,105,86.8,99.9,87.4,97.6
CC(NC(=O)C(Cc1ccccc1)NC(=O)OCc1ccccc1)C(=O)CF (configuration not stated),102% and 101%,96,92.9,111,94.3,101,98.8,94.9
CCCCC1OC(=O)c2ccccc21 (configuration not stated) [3-n-Butylphathlide],93.7% and 104%,91.5,91.9,104,99.8,96.7,90.6,94.2
Cc1ccc(-c2csc(NC(=O)c3ccccc3)n2)c(C)c1,80.3% and 83.3%,81.5,76.2,81,94.1,92.7,63.8,66.8
COc1cc(O)cc2c1C(=O)C[C@@H](c1ccccc1)O2 [Alpinetin],107% and 103%,96.5,101,109,109,110,102,106

Compound,cell viability (K562; SRSF2 genotype: SRSF2 P95H/wt),cell viability (K562; SRSF2 genotype: SRSF2 wt/wt) [%],cell viability (MARIMO; SRSF2 genotype: SRSF2 P95H/wt) [%],cell viability (MARIMO; SRSF2 genotype: SRSF2 wt/wt) [%],cell viability (MOLM14; SRSF2 genotype: SRSF2 P95H/wt) [%],cell viability (MOLM14; SRSF2 genotype: SRSF2 wt/wt) [%],cell viability (OCI-AML2; SRSF2 genotype: P95H/wt) [%],cell viability (OCI-AML2; SRSF2 genotype: wt/wt) [%]
O=C1CCc2c(ccc3ccccc23)O1 [Splitomicin],105% and 97%,95.4,103,107,98.7,99.5,96.9,102
COc1cc(C(=O)O)ccc1O [Vanillic acid],103% and 97.7%,111,98.9,105,102,108,104,113
Nc1ncnc2c1ncn2[C@@H]1O[C@H](CO)C[C@H]1O [Cordycepin],94.3% and 102%,89.3,90.4,99,102,102,94.1,112
CCCCCCCN(CC)CCCC(O)c1ccc(NS(C)(=O)=O)cc1 (configuration not stated) [Ibutilide fumarate],87.6% and 106%,93.2,91.6,107,97.9,103,97.9,96.4
Nc1ccc(/C=C/C(=O)NCc2cc3cc(-c4ccc(C(=O)N5CCC(F)(F)CC5)cc4)cc(-c4ccc(F)cc4)c3o2)cn1,19.8% and 14.3%,19.1,10,13.1,4.36,1.09,4.54,4.59
CCCCOc1ccc(C(=O)Nc2ccc(F)cc2F)cc1,91% and 91.9%,91.8,75.4,88.6,100,110,85.7,92.8
NC(=O)c1cc(F)cc2c1C(=O)N(C1CCN(C3CCC(F)(F)CC3)CC1)C2,97.3% and 103%,95.7,96.4,106,82.6,97.3,87.5,96.1
Cc1ccc(C(=O)Nc2ccc(CN3CCN(C)CC3)c(C(F)(F)F)c2)cc1C#Cc1cnc2[nH]ncc2c1 [GZD824 Dimesylate],0.41% and 0.25%,0.26,0.31,0.33,0.15,0.17,0.16,0.2
CC1(C)OC[C@@H](COC(=O)CCc2ccc(OC[C@@H](O)CNCCNC(=O)N3CCOCC3)cc2)O1 [Landiolol hydrochloride],93.9% and 87.6%,101,97.6,92.6,97.6,98.2,98.3,102
CCn1c2ccccc2c2cc(CNCc3ccccc3OC)ccc21 [HLCL-61 hydrochloride],81.8% and 88%,84.8,73.9,84.8,75,88.9,65.8,76.6
CC[C@H]1OC(=O)[C@H](C)[C@@H](O[C@H]2C[C@@](C)(OC)[C@@H](O)[C@H](C)O2)[C@H](C)[C@@H](O[C@@H]2O[C@H](C)C[C@H](N(C)C)[C@H]2O)[C@](C)(O)C[C@@H](C)C(=O)[C@H](C)[C@@H](O)[C@]1(C)O [Erythromycin],99.5% and 99.1%,97.1,101,98.2,104,99.6,106,103
C[C@H](NC(=O)C(=O)Nc1ccccc1C(C)(C)C)C(=O)N[C@@H](CC(=O)O)C(=O)COc1c(F)c(F)cc(F)c1F,106% and 107%,108,111,107,90.2,101,111,106
CCN(CCO)CCCOc1ccc2c(Nc3cc(CC(=O)Nc4cccc(F)c4)[nH]n3)ncnc2c1 [Barasertib (AZD1152-HQPA)],70.7% and 93.2%,81,73.2,68.2,13.9,7.61,29.1,36.6
Cc1cc(C)c2c(c1)[C@@H](N(Cc1cc(C(F)(F)F)cc(C(F)(F)F)c1)c1nnn(C)n1)CCCN2C[C@H]1CC[C@H](C(=O)O)CC1,89% and 90.3%,90.1,104,114,95.4,98.7,101,116
O=C(Cn1cnnn1)N[C@@H]1C(=O)N2C(C(=O)O)=C(CSc3nncs3)CS[C@H]12 [Ceftezole],102% and 97.3%,103,96.3,105,105,104,103,109
O=C(NCCN1CCOCC1)c1ccc(Cl)cc1,97.6% and 103%,106,101,98.8,97.6,105,105,93.8
OCCOc1ccc(/C(=C(/CCCl)c2ccccc2)c2ccccc2)cc1 [Ospemifene],101% and 99.5%,96.5,105,109,79.3,99.9,88.2,96.3
COc1ccc(-c2cc(=O)c3c(O)cc(OC4OC(CO)C(O)C(O)C4OC4OC(C)C(O)C(O)C4O)cc3o2)cc1O (configuration not stated) [Neodiosmin],93.3% and 85.3%,90.1,94.6,97,97.6,100,89.8,94.4
O=C(O)COCCN1CCN([C@H](c2ccccc2)c2ccc(Cl)cc2)CC1 [Levocetirizine Dihydrochloride],99% and 88.4%,101,93.2,107,92.4,99.3,91.7,103
